The list is not random: actives were taken first. Their share in the collection is about 4.6%.
TexasRed fluor: Texas Red fluorescence interference in TRb-SRC2 counter-screen; TRb/SRC2 Texas Red total fluorescence interference; Potency, µM (highest dose often 106 µM), without a hit: at the highest dose fluorescence change, negative = quenching; 0.29% of 280,000 active; active = well fitted curve in either direction with a large enough effect; inconclusive = small, poorly fitted or top-dose-only effect; note: potency is the fitted concentration of half-maximal effect
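Human TRb ligand-binding domain at 0.6 uM with 20 nM Texas Red SRC2 peptide in Tris buffer containing 1 uM T3 and 5% DMSO, incubated with compound 5 h at ambient temperature. Total fluorescence (555/632 nm) calculated as parallel + 2 × perpendicular.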
PNC inhibitor: perinucleolar compartment assembly inhibition | 3.1% of 140,000 active | PC3M PTB-GFP, PNC prevalence imaging, 16 h; hits give low values | activity change (PNC), negative = inhibition, % at 10 µM;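 active = readout at or below -70, meaning at least 70% loss of cells showing the perinucleolar compartment, a nuclear body marking cancer cells; inconclusive = readout between -30 and a set limit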;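 note: plate controls were DMSO wells for no effect and camptothecin positive control wells for full effect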
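Read-out is percentage of cells bearing a perinucleolar compartment, from automated 20x imaging of fixed, Hoechst-stained PC3M PTB-GFP cells. Cells were seeded 4 h, then exposed 16 h to compound (23 nl of library stock) in duplicate plates.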
Tau fluor cs: counter-screen for tau fibril formation inhibitors. Potency, µM (titrated, usually from 57.7 µM), without a hit: top-dose activity change, negative = decrease. tau K18 P301L Alexa594 fluorescence, heparin fibrillization. 0.93% of 280,000 active; note: potency is the fitted concentration of half-maximal effect; nearly all actives have a fitted effect of over 55% in size
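Human tau K18 P301L (15 uM unlabeled, 0.24 uM Alexa 594-labeled) in 100 mM sodium acetate pH 7 with 20 uM heparin, 6 hr at 37 C. ThT 30 uM added, 1 hr ambient; Alexa 594 FP and total fluorescence read at 555/632 nm.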
TRb-SRC2 inh: inhibitors of human thyroid hormone receptor beta-SRC2 interaction. P10828. TRbeta-SRC2 peptide binding, fluorescence polarization; receptor liganded with 1 µM T3. Potency, µM (series often up to 106 µM), for inactives: at the top dose activity change, negative = inhibition, most hits filed as inhibitors. 0.065% of 280,000 active. AID 1469;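 note: potency is the fitted concentration of half-maximal effect; plate controls were bound peptide for no effect and peptide without receptor for full effect; nearly all actives have a fitted effect of over 50% in size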
Target sequence (P10828 whole entry, looked up): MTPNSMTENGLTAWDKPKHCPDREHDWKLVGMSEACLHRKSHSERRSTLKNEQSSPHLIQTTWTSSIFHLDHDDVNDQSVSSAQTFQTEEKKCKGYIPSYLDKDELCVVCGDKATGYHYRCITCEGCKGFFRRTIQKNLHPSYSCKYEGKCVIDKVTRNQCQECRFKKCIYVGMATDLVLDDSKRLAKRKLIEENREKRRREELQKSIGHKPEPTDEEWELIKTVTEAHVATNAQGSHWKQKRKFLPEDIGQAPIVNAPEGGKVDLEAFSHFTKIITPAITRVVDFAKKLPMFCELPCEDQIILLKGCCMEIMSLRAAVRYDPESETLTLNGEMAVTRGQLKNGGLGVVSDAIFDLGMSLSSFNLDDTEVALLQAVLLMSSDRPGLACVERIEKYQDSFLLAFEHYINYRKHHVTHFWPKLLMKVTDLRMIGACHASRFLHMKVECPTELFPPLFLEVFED
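Each compound concentration gave % activity, normalized to unbound and bound Texas Red SRC2 controls, from polarization read after 5 hr ambient incubation with T3-loaded human TRb LBD.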
Tau ThT inhib: blocks human tau fibril formation measured by thioflavin T; P10636; recombinant tau K18 P301L, heparin-induced fibrillization, ThT fluorescence; Potency, µM (titrated, usually from 57.4 µM), without a hit: at the highest dose activity, negative = inhibition, usual class: inhibitors; 2.1% of 270,000 active; note: potency is the fitted concentration of half-maximal effect; nearly all actives have a fitted effect of over 55% in size
Target sequence (P10636 561-689 P618L limits assumed): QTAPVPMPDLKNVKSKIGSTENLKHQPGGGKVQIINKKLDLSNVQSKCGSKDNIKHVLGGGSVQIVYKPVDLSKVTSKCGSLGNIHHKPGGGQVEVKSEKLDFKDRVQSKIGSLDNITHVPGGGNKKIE
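ThT emission at 510 nm, taken 1 hr after adding 30 uM dye, quantifies aggregates formed when 20 uM heparin acts on human tau K18 P301L for 6 hr at 37 C.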
Tau FP inhib: inhibitors of human tau fibril formation | K18 P301L tau heparin fibrillization, Alexa594 FP, 6 h | 0.39% of 280,000 active | Potency, µM (series often up to 57.7 µM), for inactives: top-dose activity, negative = inhibition, usual class: inhibitors | P10636; note: potency is the fitted concentration of half-maximal effect; nearly all actives have a fitted effect of over 55% in size
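Heparin (20 uM) drove fibril formation of recombinant tau K18 P301L, 15 uM unlabeled with 0.24 uM Alexa 594 label, for 6 hr at 37 C in 100 mM sodium acetate pH 7. Fluorescence polarization (555/632 nm) read 1 hr after 30 uM ThT.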
An asterisk follows results filed as active; [ ] = remark or other dose. Unless noted, calls come from the whole dose curve; as a rule, active = well fitted curve in the direction sought with a large enough effect; inconclusive = small, poorly fitted or top-dose-only effect, or another doubt; inactive = no such curve, though single readings can be large; an effect the other way counts as inactive or inconclusive. Unless noted, % is set by controls: 0 for no effect and ±100 for the full control effect.

For O=C(Nc1ccc(Br)cc1)c1cc(Br)cc(Br)c1O the results were TexasRed fluor -18%, Tau fluor cs inconclusive, TRb-SRC2 inh 21%, Tau ThT inhib 13µM* and Tau FP inhib 13%.
`N#CC(C#N)=NNc1ccc(S(=O)(=O)N2CCCC2)cc1` gave TexasRed fluor -11%, PNC inhibitor inconclusive, Tau fluor cs -28%, TRb-SRC2 inh 6%, Tau ThT inhib 18µM* and Tau FP inhib 15%.
`CC(=O)N1CCN(c2ccc(N=Cc3c(O)n(-c4ccc(Cl)cc4)c(=O)[nH]c3=O)cc2)CC1` gave TexasRed fluor 6%, PNC inhibitor inconclusive, Tau fluor cs -23%, TRb-SRC2 inh -1%, Tau ThT inhib inconclusive and Tau FP inhib -9%.
Screening Cc1cc(OC(=O)CCCNC(=O)OC(C)(C)C)c2c3c(c(=O)oc2c1)CCC3 returned TexasRed fluor -5%, PNC inhibitor -10, Tau fluor cs -12%, TRb-SRC2 inh -8%, Tau ThT inhib -19% and Tau FP inhib 6%.
`COCCCNC(=O)c1c(NC(=O)c2ccccc2Cl)n(Cc2ccccc2)c2nc3ccccc3nc12` gave TexasRed fluor 1%, PNC inhibitor -16, Tau fluor cs -11%, TRb-SRC2 inh 1%, Tau ThT inhib 4% and Tau FP inhib 5%.
CC1(C)CC(=O)C2=C(C1)OC(N)=C([N+](=O)[O-])C2c1ccc(C#N)s1 (centres undefined) was read as TexasRed fluor -4%, Tau fluor cs inconclusive, TRb-SRC2 inh -1%, Tau ThT inhib 8.9µM* and Tau FP inhib inconclusive.
`Cn1c(O)c(N=Nc2cccc(S(=O)(=O)N3CCOCC3)c2)c(=O)n(C)c1=O` gave TexasRed fluor 0%, Tau fluor cs 6%, TRb-SRC2 inh 5%, Tau ThT inhib 5% and Tau FP inhib 9%.
For CCCCC(=O)N/N=C/c1c(O)n(C2CC2)c(=S)[nH]c1=O the results were TexasRed fluor -3%, PNC inhibitor -7, Tau fluor cs -9%, TRb-SRC2 inh 1%, Tau ThT inhib inconclusive and Tau FP inhib 6%.
CCC(C)NC(=O)c1c(N)n(Cc2ccc3c(c2)OCO3)c2nc3ccccc3nc12 (centres undefined) was read as TexasRed fluor -3%, PNC inhibitor 11, Tau fluor cs inconclusive, TRb-SRC2 inh -28%, Tau ThT inhib 20µM* and Tau FP inhib inconclusive.
C/C(O)=C(\C#N)C(=O)Nc1cc(Br)ccc1Br was read as TexasRed fluor inconclusive, Tau fluor cs 2%, TRb-SRC2 inh 7%, Tau ThT inhib -10% and Tau FP inhib 7%.
For Cn1c(O)c(/C=N/N2CCOCC2)c(=O)[nH]c1=S the results were TexasRed fluor -1%, Tau fluor cs -2%, TRb-SRC2 inh -1%, Tau ThT inhib -10% and Tau FP inhib -3%.
Screening CN1c2ccc([N+](=O)[O-])cc2CC2(C(=O)NC(=O)N(c3ccccc3)C2=O)C1c1ccccc1 (centres undefined) returned TexasRed fluor -1%, PNC inhibitor inconclusive, Tau fluor cs -11%, TRb-SRC2 inh -7%, Tau ThT inhib inconclusive and Tau FP inhib 3%.
CCN1CC2([N+](=O)[O-])CC=C(Cl)C([N+](=O)[O-])(C1)C2 (centres undefined) was read as TexasRed fluor -3%, Tau fluor cs 0%, TRb-SRC2 inh -3%, Tau ThT inhib 1% and Tau FP inhib 7%.
COc1cc(CC2C(=O)N(C)C(=O)N(C)C2=O)ccc1OCc1ccccc1 was read as TexasRed fluor 2%, PNC inhibitor inconclusive, Tau fluor cs -13%, TRb-SRC2 inh 6%, Tau ThT inhib inconclusive and Tau FP inhib inconclusive.
O=c1[nH]c(O)c(N=Nc2ccc3c(c2)OCCO3)c(=O)[nH]1 was read as TexasRed fluor -4%, Tau fluor cs -8%, TRb-SRC2 inh -1%, Tau ThT inhib 5.6µM* and Tau FP inhib 11%.
`CC1CCCN(C(=O)c2ccc(N3CC4CC(C3)c3cccc(=O)n3C4)c([N+](=O)[O-])c2)C1` (centres undefined) gave TexasRed fluor -1%, PNC inhibitor -116*, Tau fluor cs 0%, TRb-SRC2 inh -1%, Tau ThT inhib 7% and Tau FP inhib 1%.
Screening NCC(O)c1cc(O)c(O)cc1F (centres undefined) returned TexasRed fluor 3%, Tau fluor cs -28%, TRb-SRC2 inh 1%, Tau ThT inhib 11µM* and Tau FP inhib inconclusive.
For CCOC(=O)c1c(C)c(P(=S)(N2CCOCC2)N2CCOCC2)n(C)c1C the results were TexasRed fluor 0%, PNC inhibitor -121*, Tau fluor cs 0%, TRb-SRC2 inh -24%, Tau ThT inhib -3% and Tau FP inhib -4%.
Screening CCC(=NCCO)c1c(O)n(C2CCCCC2)c(=O)[nH]c1=O returned TexasRed fluor 2%, PNC inhibitor 14, Tau fluor cs -6%, TRb-SRC2 inh 2%, Tau ThT inhib -7% and Tau FP inhib -6%.
Screening O=C1NC(=O)C(=CN2CCc3ccccc32)C(=O)N1 returned TexasRed fluor -1%, PNC inhibitor 104, Tau fluor cs -20%, TRb-SRC2 inh 13%, Tau ThT inhib 10µM* and Tau FP inhib inconclusive.
Screening COC(=O)CSC1=NP(=S)(SCC(=O)OC)N2CCCC2=C1C#N (centres undefined) returned TexasRed fluor 5%, PNC inhibitor -127*, Tau fluor cs -9%, TRb-SRC2 inh 4%, Tau ThT inhib -18% and Tau FP inhib 0%.
For CCN1C(=O)C(=Cc2cc(C)n(C3CC3)c2C)C(=O)N(CC)C1=S the results were TexasRed fluor -2%, PNC inhibitor 3, Tau fluor cs -5%, TRb-SRC2 inh -6%, Tau ThT inhib inconclusive and Tau FP inhib -4%.
`CC(=O)C1C(=O)NC23CCCCC2C1c1ccccc1O3` (centres undefined) gave TexasRed fluor -3%, PNC inhibitor 24, Tau fluor cs 4%, TRb-SRC2 inh -18%, Tau ThT inhib -1% and Tau FP inhib 9%.
`CC(=O)c1c(C)n(CCCOC(C)C)c2ccc(O)cc12` gave TexasRed fluor -1%, PNC inhibitor 22, Tau fluor cs -10%, TRb-SRC2 inh -1%, Tau ThT inhib -13% and Tau FP inhib -4%.
Screening Nc1c(C(=O)Nc2ccc(Br)cc2F)sc2nc3c(cc12)N1CCC3CC1 returned TexasRed fluor 10µM*[quencher], Tau fluor cs inconclusive, TRb-SRC2 inh -2%, Tau ThT inhib -9% and Tau FP inhib -8%.
`CCC(C)n1c(O)c(/C=N/Nc2ccccc2)c(=O)[nH]c1=S` (centres undefined) gave TexasRed fluor 0%, PNC inhibitor -24, Tau fluor cs inconclusive, TRb-SRC2 inh -2%, Tau ThT inhib 18µM* and Tau FP inhib -8%.

Screening data as filed in PubChem.
